Experimental findings from ChEMBL document CHEMBL4513216, “Probing the Open Global Health Chemical Diversity Library for Multistage-Active Starting Points for Next-Generation Antimalarials” (ACS Infect Dis, 2020) are described below.

Hit rate of the full screen: of about 69,000 compounds, about 8,600 (12%) showed an effect of 50% or more. Only a selection was taken, and strong results are over-represented in it overall.

The subject of the assay is Plasmodium berghei. The experiment in a line: Screen against P. berghei liver stage (PbLuc), transformed with Luciferase, at 10uM. The class given is functional, HepG2. The following applies: tested at 10 uM.
Take `CNC(=O)[C@@H](c1ccccc1)N1CCC[C@H]1C(=O)NCc1ccccn1`: the INHIBITION is listed as 34.6%.

On to `CCc1oc(C(=O)N(C)Cc2nonc2C)cc1CN(CC)CC`, for which the INHIBITION worked out at 35.7%. With `CNC(=O)[C@@H]1CCO[C@@H]2CCN(C3CCOCC3)C[C@@H]21`, the INHIBITION was -46.9%.

As to `Cc1nn(C)c(C)c1C1CCCN1Cc1nc(N)c2ccccc2n1` (stereo not drawn), the INHIBITION worked out at 23.4%. Regarding `N#Cc1c(-c2ccccc2)csc1N`, the INHIBITION is 49.7%. For `CCNC(=O)[C@@H]1C[C@@H](NC(=O)c2ccsc2)CN1CCCSC` the value was -16.9%; for `Cn1cc(C(=O)N2CCCN(c3cccnn3)CC2)c2ccccc21`, -0.532%. With `Cc1nn(C)c2c(N3CCN(C(=O)C(C)C)CC3)ncnc12` the figure was 10.1%; with `CCNC(=O)c1ccc2ccc(N(CC)CC)n2c1`, 55.6%; with `CC(=O)c1cccc(OCCCC(=O)N(C)CC(N)=O)c1`, -25.1%. For the molecule `CC(C)c1nccn1C1CCCN(C(=O)c2ccnc(N(C)C)c2)C1` (stereo not drawn), the INHIBITION was found to be 42.9%. `CC(C)NC(=O)N1CCN(C(=O)C(C)C)CC2(CC(=O)N(C)C2)C1` (stereo not drawn): the INHIBITION is recorded as 22.2%. For `O=C([C@H]1CC[C@@H]2[C@@H](CCN2C2CCCCC2)O1)N1CCOCC1` the value was 20.6%; for `Cc1ccc(C(=O)O)c(N2CC(C)(C)[C@@](C)(O)C2)n1`, 16.2%. For `c1ccc(N2CCC(OCC3CCCCO3)CC2)nc1` (stereo not drawn) the value was 62.9%; for `c1cnnc(-c2noc(CCN3CCCO3)n2)c1`, -8.51%; for `COCC1CN(C(=O)c2cccn2C)Cc2c1cnn2CC1CC1` (stereo not drawn), 31.7%. For `CCS(=O)(=O)N(C)CC(=O)Nc1ccc(Br)cn1` the value was 6.81%; for `Fc1cccc(Cl)c1CNCc1ccccn1`, 10.7%. In the case of `Cn1cc(CN2CC[C@H]3O[C@H](C(=O)NCc4ccco4)CC[C@H]32)cn1`, the INHIBITION is -20.6%. For `Cc1ccc(CN2C[C@@H]3C[C@H](C(=O)NCc4cccnc4)[C@H](C2)O3)o1` the value was 39.3%; for `Cc1nc(C)n(CC2CCCN2Cc2nc(-c3ccco3)no2)n1` (stereo not drawn), 29.645%; for `CC(C)c1noc(OCC(=O)N2CCCCC2C)n1` (stereo not drawn), -24.9%. For `Cn1cc(N2CCC3(CCN(C(=O)[C@H]4CCCO4)C3)C2=O)cn1` (stereo partly drawn) the value was 12.7%; for `Cc1c(NCc2cccc(C#N)c2)cccc1S(=O)(=O)NC1CC1`, 67.5%. For the molecule `COc1ccc(C2Nc3ccccc3N=C3CNC(=O)C32)cc1OC` (stereo not drawn), the INHIBITION was 10.4%. For `CNCC(=O)N1CCC(c2cccc(Oc3ccccc3)n2)CC1`, the INHIBITION was determined as 29.5%. With `CN1CCC(O)(CCNC(=O)[C@@]23CNC[C@@H]2CN(C2CCCC2)C3)CC1`, the INHIBITION is recorded as 62.9%. On to `CC(=O)N(Cc1noc(C)n1)C1CCN(Cc2c(C)noc2C)C1` (stereo not drawn), for which the INHIBITION stood at -27.8%. With `CCC[C@@H]1CN(Cc2c[nH]nc2-c2ccc(F)cc2)C[C@H]1NS(C)(=O)=O`, the INHIBITION turned out to be 27.4%. On to `Cc1ccc(CN2CCc3nc(C(C)C)nc(O)c3CC2)s1`, for which the INHIBITION amounted to 2.55%. In the case of `O=C(Cc1ccsc1)N1CCCC2(COCCN(CC3CC3)C2)C1` (stereo not drawn), the INHIBITION is on record as -14.3%.

`O=C1[C@@H]2CCN(Cc3ccoc3)C[C@@H]2OCCN1Cc1cccc(F)c1`: the INHIBITION is 70.7%. For `O=C(O)C1(Cc2ccc(-c3cccs3)cc2)CCNC1` (stereo not drawn) the value was 35.55%; for `Cc1c(O)oc(-c2ccc(Br)cc2)nc1=O`, 55.5%. On to `O=C(C1CCCN(c2nc3ccccc3cc2CO)C1)N1CCCC1` (stereo not drawn), for which the INHIBITION is given as 61.9%. With `Fc1ccc(OCC2CCCO2)c(NCc2cn3cccnc3n2)c1` (stereo not drawn) the figure was 59.3%. With `CCCOc1ncccc1CNc1nnc(C)c(C)c1C#N` the figure was 41.15%; with `CC(C)CC1CC(=O)Nc2c1cnn2Cc1ccco1` (stereo not drawn), 50.2%; with `O=C1CC2(CCN(CC3CC3)C2)CN1c1ccc2c(c1)OCO2` (stereo not drawn), 25%. In the case of `COCC(=O)N1Cc2nccn2CC(Cn2ncccc2=O)C1` (stereo not drawn), the INHIBITION is reported as 19.4%. Turning to `C[C@@H]1CN(C(=O)c2cccc(F)c2)C[C@]12CCN(c1ccsc1)C2=O`, the INHIBITION stood at 50.9%. On to `COc1ccc2c3c1CN(S(C)(=O)=O)CC3=CC(C)(C)CO2`, for which the INHIBITION is given as 29.8%. In the case of `Cc1ccc(-c2nnc(SCC(=O)O)n2-c2ccccc2)cc1`, the INHIBITION is 5.11%.

On to `O=C1CC(c2ccc(C(=O)O)cc2)c2cnn(Cc3ccco3)c2N1` (stereo not drawn), for which the INHIBITION is -8.04%. With `Cc1cc(C)c(C#N)c(N2CCC3(CCCN(CCO)C3=O)C2)n1` (stereo not drawn) the figure was -17.2%; with `O=C(NCCn1cccn1)c1nnc2ccccc2n1`, 68.5%.

For `CCNC(=O)[C@@H]1CCCN1[C@@H](C(=O)NC)C1CC1`, the INHIBITION worked out at 51.9%. `COc1ncc(CN(C)C(C)c2cccnc2)cn1` (stereo not drawn): the INHIBITION came to 5.85%. As for `COCCOC1CCN(C(C(=O)O)c2ccc(F)c(Cl)c2)CC1` (stereo not drawn), the INHIBITION is 23.9%. For `Cc1nn(C)c2cn(CC(=O)N3CCc4ccccc4C3)nc12` the value was 8.49%; for `Cc1nc(C2(O)CCCNCC2)sc1CCOc1ccccc1Cl` (stereo not drawn), 55.6%; for `Cc1csc(CN2CC[C@H]3C[C@H](C)O[C@@H]3C2)n1`, 15.4%. In the case of `CN1C(=O)CCC12CCC(NCc1ccsc1)CC2` (stereo not drawn), the INHIBITION turned out to be 8.74%. With `CCOC(=O)N1C[C@@H]2CC[C@H]1CN(Cc1ccccc1)C2` the figure was 12.8%; with `COC(=O)c1cccc(S(=O)(=O)NCc2cccnc2N(C)C)c1`, 13.3%.

As for `COC(=O)N1CC[C@@]2(O)CCCC[C@H]2[C@@H]1c1ccc2c(c1)OCO2`, the INHIBITION was 42.3%. In the case of `Cc1noc(C)c1CN1CCO[C@H]2[C@H](Oc3ncccc3F)CC[C@@H]21`, the INHIBITION is given as 34.4%. With `O=C1CCC(C(=O)NCc2nncn2-c2ccccc2)CN1` (stereo not drawn), the INHIBITION came out at 51%.

For `COc1ccc(OCCN(C)c2cc(C)nc(N)n2)cc1`, the INHIBITION was determined as 45.4%. With `CC(C)(C)n1ncc(NCC(O)c2ccccc2C(F)(F)F)c(Cl)c1=O` (stereo not drawn) the figure was 82.2%; with `O=C(c1ccccc1F)N(CCCO)S(=O)(=O)c1cccs1`, 37.7%. For `O=C1CC(c2cccnc2)c2c(c(C(=O)O)cn2-c2ccc(Cl)cc2)N1` (stereo not drawn), the INHIBITION was 20%. With `COCCOC(=O)N1CCn2nc(CN(C)Cc3nccs3)cc2C1` the figure was 36.7%; with `Cc1nc(N(C)C)ncc1C(=O)N[C@@H]1CCc2ccccc21`, 27.4%; with `Cc1nocc1C(=O)N1CCCC2(CCN(c3ccsc3)C2=O)C1` (stereo not drawn), -107%. `COC1[C@@H]2CC[C@H]1CN(c1nc(C)nc3ccsc13)C2` (stereo partly drawn): the INHIBITION came out at 43%. Take `CC(=O)NC1CCN(C(=O)Nc2cccc(SC(F)F)c2)CC1`: the INHIBITION amounted to 27.9%.
